Data reported in PubChem BioAssay (NCI).
Where “and” joins values, the source holds several entries; their conditions need not be identical. Equal values may be shown once. About 83,000 compounds went through this panel and 20% of them were active in at least one assay; those are over-represented in the sample as a whole.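 In brief: 96-well plates, 48 h treatment, single concentration, percent growth endpoint.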 Calls of active or inactive are those of the source. Rule for the calls: active = growth percent below 10; inactive = the rest.

Assays:
Assay in all cases: NCI-60 one-dose screen, 48 h (100 = growth as untreated, 0 = no growth, -100 = all killed)
Settings in all cases: 10 µM unless noted
SK-MEL-2 melanoma = tested on: SK-MEL-2 melanoma
EKVX NSCLC = tested on: EKVX NSCLC
SN12C renal = tested on: SN12C renal
UO-31 renal = tested on: UO-31 renal
TK-10 renal = tested on: TK-10 renal
ACHN renal = tested on: ACHN renal
CAKI-1 renal = tested on: CAKI-1 renal
A498 renal = tested on: A498 renal
CCRF-CEM leukemia = tested on: CCRF-CEM leukemia
MOLT-4 leukemia = tested on: MOLT-4 leukemia

Measured: growth

O=c1ccc2nc(-c3ccccn3)nn(-c3ccccc3)c-2c1
inactive: SK-MEL-2 melanoma 106% | EKVX NSCLC 115% | SN12C renal 84.6% | UO-31 renal 40.1% | CAKI-1 renal 72.5% | A498 renal 91.9%
active: TK-10 renal -70.9% | ACHN renal -84.7% | CCRF-CEM leukemia 8.49% | MOLT-4 leukemia 5.56%

O=S(=O)(Nc1ccc(F)cc1)c1ccc(-c2cnc(C3CC3)o2)cc1
inactive: SK-MEL-2 melanoma 12.8% | EKVX NSCLC 44.4% | SN12C renal 35.5% | UO-31 renal 36.3% | TK-10 renal 32.4% | ACHN renal 32% | CAKI-1 renal 36.3% | A498 renal 14.1% | CCRF-CEM leukemia 10.5% | MOLT-4 leukemia 12.7%

CCOC(=O)C1=C(C)N=C2SC=C(c3ccc(F)cc3)N2[C@H]1c1cn(-c2ccccc2)nc1-c1ccc(Cl)cc1
inactive: SK-MEL-2 melanoma 97.4% | EKVX NSCLC 88.4% | SN12C renal 98.6% | UO-31 renal 85.1% | TK-10 renal 93.6% | ACHN renal 101% | CAKI-1 renal 84.1% | A498 renal 89.7% | CCRF-CEM leukemia 95.5% | MOLT-4 leukemia 78.3%

COc1ccc(S(=O)(=O)Nc2cc(Sc3cccc4cccnc34)c(O)c3ccccc23)cc1
inactive: EKVX NSCLC 36.7% | SN12C renal 17.2% | UO-31 renal 27.4% | TK-10 renal 23.4% | CAKI-1 renal 20% | A498 renal 65.2% | CCRF-CEM leukemia 13.4%
active: SK-MEL-2 melanoma 5.09% | ACHN renal 7.43% | MOLT-4 leukemia -4.51%

COc1ccc(-c2ccc(-c3ccc(C(=N)N)cn3)o2)cc1Cl
inactive: SK-MEL-2 melanoma 83.1% | EKVX NSCLC 70.4% | SN12C renal 44.5% | UO-31 renal 52.4% | TK-10 renal 94.4% | ACHN renal 17.3% | CAKI-1 renal 40.2% | A498 renal 80.5% | MOLT-4 leukemia 10.7%
active: CCRF-CEM leukemia -4.6%

COc1cc(Cl)cc(-c2nn(C(=O)NS(=O)(=O)c3ccc(Cl)cc3)cc2-c2ccncc2)c1
inactive: SK-MEL-2 melanoma 95% | EKVX NSCLC 59.5% | SN12C renal 92.5% | UO-31 renal 63% | TK-10 renal 85.8% | ACHN renal 80.6% | CAKI-1 renal 91% | A498 renal 70.2% | CCRF-CEM leukemia 88% | MOLT-4 leukemia 76.2%

Cc1ccc(-c2nc3nc(-c4ccc(Br)cc4)nc(N4CCCNCC4)c3o2)cc1
active: SN12C renal -77.4% | ACHN renal -95.4% | CAKI-1 renal -50.5% | CCRF-CEM leukemia -64.4% | MOLT-4 leukemia -56.8%
inactive: SK-MEL-2 melanoma 108% | EKVX NSCLC 114% | UO-31 renal 63.4% | TK-10 renal 19.9% | A498 renal 80.5%

Cc1oc2c(Cc3ccc(NC(=O)c4ccc(Cl)cc4)cc3)ncnc2c1C(=O)NO
inactive: SK-MEL-2 melanoma 88.3% | EKVX NSCLC 102% | SN12C renal 103% | UO-31 renal 85.4% | TK-10 renal 95.6% | ACHN renal 106% | CAKI-1 renal 98.9% | A498 renal 85.2% | CCRF-CEM leukemia 90.9% | MOLT-4 leukemia 82.5%

Cc1nc2sc(C(=O)Nc3cccc(Cl)c3C)c(N)c2cc1C(O)c1ccccc1 (stereo not given)
active: SN12C renal 9.22% | A498 renal -11.6%
inactive: SK-MEL-2 melanoma 38.9% | EKVX NSCLC 41.6% | UO-31 renal 40.6% | TK-10 renal 49.7% | ACHN renal 22.5% | CAKI-1 renal 30.9% | CCRF-CEM leukemia 20.4% | MOLT-4 leukemia 13%

C=C(C)[C@@H]1CC[C@]2(C(=O)O)CC[C@]3(C)[C@H](CC[C@@H]4[C@@]5(C)CCC(N)C(C)(C)[C@@H]5CC[C@]43C)[C@@H]12 (stereo not given in full)
active: SN12C renal -7.83% | ACHN renal 8.7% | CCRF-CEM leukemia -8.42%
inactive: SK-MEL-2 melanoma 93% | EKVX NSCLC 67.6% | UO-31 renal 63.4% | TK-10 renal 47.8% | CAKI-1 renal 48.6% | A498 renal 78.1% | MOLT-4 leukemia 25.7%

Nc1nc(CSc2n[nH]c(N)n2)nc(Nc2ccccc2)n1
inactive: SK-MEL-2 melanoma 106% | EKVX NSCLC 96.1% | SN12C renal 101% | UO-31 renal 87.2% | TK-10 renal 99.1% | ACHN renal 98.6% | CAKI-1 renal 87.6% | A498 renal 89.3% | CCRF-CEM leukemia 45.9% | MOLT-4 leukemia 107%

COc1cc(-c2nn(-c3cccc(NC(=O)CCN4CCN(C)CC4)c3)cc2-c2ccncc2)ccc1Cl
active: SK-MEL-2 melanoma 2.29% | CCRF-CEM leukemia 9.08%
inactive: EKVX NSCLC 47.1% | SN12C renal 33.3% | UO-31 renal 41.5% | TK-10 renal 39.2% | ACHN renal 51.7% | CAKI-1 renal 38.7% | A498 renal 14.1% | MOLT-4 leukemia 12.7%

O=C(/C=C/C12c3ccccc3C(c3ccccc31)C1C(=O)NC(=O)C12)c1ccncc1 (stereo not given)
inactive: SK-MEL-2 melanoma 46.6% | EKVX NSCLC 80.6% | UO-31 renal 26.5% | TK-10 renal 17.5% | ACHN renal 23.7% | CAKI-1 renal 43.9% | A498 renal 87.4%
active: SN12C renal 7.85% | CCRF-CEM leukemia -12.7% | MOLT-4 leukemia 1.28%

Nc1nc(N)c2c(n1)NC(c1cccc(Nc3ccnc4cc(C(F)(F)F)ccc34)c1)CC(c1ccc(F)cc1)=N2 (stereo not given)
active: MOLT-4 leukemia 2.74%
inactive: SK-MEL-2 melanoma 37.3% | EKVX NSCLC 47% | SN12C renal 59.8% | UO-31 renal 53.7% | TK-10 renal 91.8% | ACHN renal 75.5% | CAKI-1 renal 47.1% | A498 renal 78.1% | CCRF-CEM leukemia 25%

C=C1C(=O)O[C@H]2[C@H]1CC/C(COC(=O)NCCCCNC(=O)OC/C1=C/CC[C@@]3(C)O[C@H]3[C@H]3OC(=O)C(=C)[C@@H]3CC1)=C\CC[C@@]1(C)O[C@@H]21
inactive: SK-MEL-2 melanoma 36.4% | EKVX NSCLC 89% | SN12C renal 19.6% | UO-31 renal 79.8% | TK-10 renal 20.1% | ACHN renal 57.5% | CAKI-1 renal 76.8% | A498 renal 95.1%
active: CCRF-CEM leukemia -33.6% | MOLT-4 leukemia -14.8%

NC(N)=NC(N)=NCCCc1ccco1
inactive: SK-MEL-2 melanoma 96.1% | EKVX NSCLC 113% | SN12C renal 108% | UO-31 renal 102% | TK-10 renal 86.2% | ACHN renal 107% | CAKI-1 renal 96.4% | A498 renal 118% | CCRF-CEM leukemia 101% | MOLT-4 leukemia 93.2%

CN(C)CCCn1c2c(c3ccc(N4CCNCC4)cc3c1=O)C(=O)c1ccccc1-2
active: EKVX NSCLC -39% | SN12C renal 6.82% | UO-31 renal 2.6% | TK-10 renal -0.224% | ACHN renal -10.5% | CAKI-1 renal 5.62% | CCRF-CEM leukemia -4.22% | MOLT-4 leukemia -21.9%
inactive: SK-MEL-2 melanoma 39.6% | A498 renal 74.3%

Nc1nc2c(s1)CCc1cn(S(=O)(=O)c3ccccc3)cc1-2
inactive: SK-MEL-2 melanoma 106% and 99.1% | EKVX NSCLC 95.8% | SN12C renal 86.6% and 93.5% | UO-31 renal 54.5% and 84.5% | TK-10 renal 108% and 115% | ACHN renal 95.9% and 101% | CAKI-1 renal 85.8% and 101% | A498 renal 80% and 73.5% | CCRF-CEM leukemia 79.9% and 79.3% | MOLT-4 leukemia 84.3% and 91.6%

CCOC(=O)N(O)c1ccc(/C=C/c2ccccc2)cc1
active: TK-10 renal 4.6% | A498 renal -67.4% and -83.1%
inactive: SK-MEL-2 melanoma 66.5% and 53.1% | EKVX NSCLC 91.8% | SN12C renal 66.3% and 62.6% | UO-31 renal 56.2% and 57.4% | ACHN renal 76.2% and 70.3% | CAKI-1 renal 51.7% and 81.4% | CCRF-CEM leukemia 55.2% and 63% | MOLT-4 leukemia 59.4% and 60.9%

N#C/C(=C\c1ccc(Br)cc1)n1nnc2c(F)cccc21
inactive: SK-MEL-2 melanoma 28.4% | EKVX NSCLC 30.6%
active: SN12C renal -1.81% | UO-31 renal -65.9% | TK-10 renal 2.41% | ACHN renal -50.8% | CAKI-1 renal -4.93% | A498 renal -21.9% | CCRF-CEM leukemia 2.97% | MOLT-4 leukemia 9.87%

N#C/C(=C\c1ccccc1Cl)c1cc2ccccc2[nH]1
active: CCRF-CEM leukemia -4.12%
inactive: SK-MEL-2 melanoma 114% | EKVX NSCLC 77.1% | SN12C renal 92.4% | UO-31 renal 69.7% | TK-10 renal 130% | ACHN renal 84.7% | CAKI-1 renal 73.1% | A498 renal 98.6% | MOLT-4 leukemia 77.1%

Cc1ccc(Nc2nc(-c3cc(O)c(C)c(C)c3O)cs2)cc1
inactive: SK-MEL-2 melanoma 105% | EKVX NSCLC 97.4% | SN12C renal 97% | UO-31 renal 89.7% | TK-10 renal 120% | ACHN renal 99.1% | CAKI-1 renal 92.7% | A498 renal 123% | CCRF-CEM leukemia 14.8% | MOLT-4 leukemia 26.5%

S=c1nc(CS)[nH]c2ccccc12
inactive: SK-MEL-2 melanoma 101% | EKVX NSCLC 84% | SN12C renal 95.4% | UO-31 renal 71.8% | TK-10 renal 161% | ACHN renal 93.5% | CAKI-1 renal 77.1% | A498 renal 53.2% | CCRF-CEM leukemia 102% | MOLT-4 leukemia 102%
